PubChem BioAssay (NCI)
About 83,000 compounds went through this panel and 20% of them were active in at least one assay; those are over-represented in the sample as a whole.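 Negative percent growth values reflect cell death: -40 means 40% of the cells present at the start died, and -100 means all died.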 Active and inactive are the calls of the source.

These compounds were tested on A498 renal (assay: NCI-60 one-dose screen, 48 h (100 = growth as untreated, 0 = no growth, -100 = all killed)). Settings: 10 µM unless noted.
Description: Growth inhibition of the A498 human tumor cell line is measured as a screen for anti-cancer activity. Cells are grown in 96 well plates and exposed to the test compound for 48 hours. Compounds are tested at a single concentration, which is 10^-5 M for most compounds. The reported endpoint is percent growth (GI% or GIPRCNT), where numbers from 0 - 100% represent growth inhibition, and numbers from -100% - 0 represent cell death. For example, a value of 40 represents 60% growth inhibition. A value of 0 means no net growth occurred over the course of the experiment. A value of -40 indicates 40% of cells at the beginning of the experiment died by the end of the experiment. A value of -100 means all cells are dead at the end of the experiment.
NCI-60 Human Tumor Cell Lines Screen was performed using the standard one-dose NCI protocol, which is described in more detail at https://dtp.cancer.gov/discovery_development/nci-60/default.htm.
Compounds with GIPRCNT values below 10 were considered active. Activity score was based on GIPRCNT using the following formula: […]
Score is 0 for GIPRCNT values of 100 or above, 50 for GIPRCNT values of 0, and 100 for GIPRCNT values of -100.

Row | SMILES | growth
1 | COc1ccc2c(c1)sc1nc(-c3ccc(N(C)C)cc3)cn12 | 111% (inactive)
2 | Cc1cc2c(cc1C)[n+](Cc1ccc3ccccc3n1)cn2Cc1ccc2ccccc2n1 | 17.1% (inactive)
3 | CCSc1nc(-c2ccc(F)cc2)c(C#N)c(=O)[nH]1 | 112% (inactive)
4 | COc1ccc(-n2cnc3cc(C(=O)N4CCCCC4)ccc32)cc1 | 96.3% (inactive)
5 | N#Cc1c(NC(=O)c2ccco2)[n+]([O-])c2cc(Cl)c(Cl)cc2[n+]1[O-] | 109% (inactive)
6 | COc1ccc(C2=NN(C(N)=S)C(c3ccc4c(c3)OCO4)C2)cc1 (stereo not given) | 49.2% (inactive)
7 | O=C1/C(=C/c2ccccc2O)C(=S)SN1Cc1ccco1 | 95.2% (inactive)
8 | Clc1ccc(C2c3ccccc3-c3nccn32)c(Cl)c1 (stereo not given) | 90.3% (inactive)
9 | CC(C)OP(=O)(OC(C)C)c1ncc(-c2ccc(C(F)(F)F)cc2)c(NC2CCCCCC2)n1 | -94% [33.3 µM] (active)
10 | CC(C)CNc1nc(N=[N+]=[N-])nc(NCC(C)C)n1 | 35.5% [100 µM] (inactive)
11 | CCc1nn2c(-c3ccc(Cl)cc3C)c(-c3cc(OC)c(OC)c(OC)c3)nc2s1 | 74.5% (inactive)
12 | COc1ccc(-c2cc(-c3cccnc3)nc(S(=O)(=O)CC(=O)Nc3ccc(C)cc3)c2C#N)cc1OC | 57.3% (inactive)
13 | O=[N+]([O-])c1ccc(N=Nc2c(Cl)cc(O)cc2Cl)cc1 | -26.4% (active)
14 | Nc1ccc2c(c1)Cc1cc(Cl)c(Cl)cc1-2 | 60.1% (inactive)
15 | C[C@H]1C(=O)N2c3ccccc3[C@@]3(O)C[C@@H](n4cnc5ccccc5c4=O)C(=O)N1[C@@H]23 | 121% (inactive)
16 | CCOC(=O)c1sc(NC(=O)COc2cccc(/C=C3\Cc4ccc(Cl)cc4C3=O)c2)nc1C | 133% (inactive)
17 | Cn1c(=O)c2[nH]c(=S)n(Cc3ccccc3)c2n(C)c1=O | 92.8% (inactive)
18 | O=C(O)CNC(=O)C1(N2C(=O)c3ccccc3C2=O)CCCC1 | 100% (inactive)
19 | CCCCCCCCCCOC(C)=O | 108% (inactive)
20 | CCCCCc1c(C)[nH]c(/C=C2\N=C(c3ccc[nH]3)C=C2Oc2ccc(Cl)cc2)c1C | -49% [100 µM] (active)

Row | SMILES | growth
21 | COc1ccccc1NC(=O)c1sc2nc3c(cc2c1N)C(=O)CCC3 | -5.03% (active)
22 | CCCCc1ccc(C(N)=O)nc1 | -4.32% (active)
23 | COc1cnc2c(c1)C(=O)c1c-2n(CCCN2CCOCC2)c(=O)c2cc(F)ccc12 | -24% (active)
24 | COc1cc(C(=O)/C=C/c2cccc(Nc3ccnc4cc(Cl)ccc34)c2)cc(OC)c1OC | 78.6% (inactive)
25 | CN[C@@H]1C(OC2[C@H](O[C@H]3[C@H](O)[C@@H](O)[C@H](N=C(N)N)[C@@H](O)[C@@H]3N=C(N)N)OC(C)[C@]2(O)CO)OC(CO)C(O)C1O (stereo not given in full) | 109% (inactive)
26 | CC(=O)Nc1ccc(C(=O)COc2ccc(/C=C3\CCc4ccccc4C3=O)cc2)cc1 | 66.3% (inactive)
27 | CC(=O)c1ccc(NS(=O)(=O)c2ccc([N+](=O)[O-])cc2)cc1 | 90.5% (inactive)
28 | OCCN1CCN(CCCN2c3ccccc3Sc3ccc(C(F)(F)F)cc32)CC1 | 44.5% (inactive)
29 | COc1cnc2c(c1)C(=O)c1c-2n(CCCN2CCC(O)CC2)c(=O)c2cc(F)ccc12 | -87.9% (active)
30 | COc1cc(/C=C2\CN(S(=O)(=O)c3ccc(C)cc3)C/C(=C\c3cc(CN4CCOCC4)c(O)c(OC)c3)C2=O)cc(CN2CCOCC2)c1O | 36.5% (inactive)
31 | O=CN1N=C(c2ccc(Cl)cc2)CC1c1cccc(Nc2ccnc3cc(Cl)ccc23)c1 (stereo not given) | 9.76% (active)
32 | O=C(CNC(=O)c1cccc2ccccc12)Nc1ccccc1Oc1cccc(O)c1 | 11.5% [5 µM] (inactive)
33 | CCOC(=O)C1=CCC(n2cc(C)c(=O)[nH]c2=O)O1 (stereo not given) | 121% (inactive)
34 | O=C(CC(C(=O)c1ccccc1)N1CCN(Cc2ccccc2)CC1)c1ccccc1 (stereo not given) | 74.6% (inactive)
35 | O=C1CSC(c2ccccc2Cl)N1c1nnc(Cn2nnc3ccccc32)o1 (stereo not given) | 50.2% (inactive)
36 | Cc1csc(C#Cc2cncc(O)c2)n1 | 103% (inactive)
37 | Cc1ccc(/C=C/C(=O)c2ccc(F)cc2)s1 | 70.1% (inactive)
38 | C=C1CCC2C3(C)COC(c4ccccc4)OC3CCC2(C)C1C/C=C1/C(=O)OCC1OC(C)=O (stereo not given) | 103% (inactive)
39 | O=C(NCCCl)NCCN1c2nc3ccccc3cc2Sc2cc3ccccc3nc21 | 80.3% (inactive)
40 | Nc1c(C(=O)Nc2cccc(Cl)c2)sc2nc3c(cc12)C(O)CCC3 (stereo not given) | -10.6% (active)
